According to ChEMBL document CHEMBL3433997, “St. Jude Leishmania screening dataset” (2016):
“And” between values parts separate entries of the source, which are not always exact repeats. Equal entries are not always repeated.

Columns and labels:
Assay type in all cases: functional
[1] = target: Solute carrier family 2, facilitated glucose transporter member 1 (Homo sapiens) (UniProt P11166); experiment: ST_JUDE_LEISH: Cytotoxicity at 2uM final concentration against transgenic Leishmania Mexicana promastigotes LmGLUT1 that are glucose transport deficient and complemented with the human glucose transporter GLUT1. Activity is measured by DNA content using SYBR green in vitro
Chain of Solute carrier family 2, facilitated glucose transporter member 1 (Homo sapiens) (P11166 whole entry): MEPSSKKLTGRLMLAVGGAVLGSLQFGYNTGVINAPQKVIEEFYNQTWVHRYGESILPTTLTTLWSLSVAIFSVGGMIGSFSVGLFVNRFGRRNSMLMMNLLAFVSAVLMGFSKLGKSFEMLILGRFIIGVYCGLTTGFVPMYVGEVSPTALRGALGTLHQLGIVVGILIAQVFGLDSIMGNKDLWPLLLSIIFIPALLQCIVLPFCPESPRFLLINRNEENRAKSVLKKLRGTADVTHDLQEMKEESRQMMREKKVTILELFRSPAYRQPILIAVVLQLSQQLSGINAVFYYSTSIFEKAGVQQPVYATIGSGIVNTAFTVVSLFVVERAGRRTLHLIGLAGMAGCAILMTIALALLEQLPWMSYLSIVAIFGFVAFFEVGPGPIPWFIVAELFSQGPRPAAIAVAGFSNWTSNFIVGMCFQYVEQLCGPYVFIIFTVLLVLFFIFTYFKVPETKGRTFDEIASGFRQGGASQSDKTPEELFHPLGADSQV

[2] = target: Hexose transporter 1 (Plasmodium falciparum) (UniProt O97467); experiment: ST_JUDE_LEISH: Cytotoxicity at 2uM final concentration against transgenic Leishmania Mexicana promastigotes LmPfHT that are glucose transport deficient and complemented with the Plasmodium falciparum hexose transporter. Activity is measured by DNA content using SYBR green in vitro
[3] = target: Glucose transporter (Leishmania mexicana) (UniProt O61059); experiment: ST_JUDE_LEISH: Cytotoxicity at 2uM final concentration against transgenic Leishmania Mexicana promastigotes LmGT2 that are glucose transport deficient and complemented with the L. Mexicana glucose transporter 2. Activity is measured by DNA content using SYBR green in vitro

CCCC(=O)c1c(O)c2ccccc2oc1=O
inhibition [1]: 6.46%
inhibition [2]: 7.19%
inhibition [3]: 5.83%

Cc1cc(O)cc2c(C3CCN(CC4CCN(C(=O)/C=C/c5ccc(Cl)c(Cl)c5)CC4)CC3)c[nH]c12
inhibition [1]: 0.1%
inhibition [2]: -0.37%
inhibition [3]: 0.13%

Cc1ccc(/C=C/C(=O)NC2CCC(CN3CCC(c4c[nH]c5ccccc45)CC3)CC2)cc1 (configuration not stated)
inhibition [1]: 0.19% and 4.55%
inhibition [2]: 1.12% and 3.15%
inhibition [3]: 2.44% and 0.47%

O=C(Cc1cc(=O)oc2cc(O)ccc12)N1CCC(CN2CCC(c3c[nH]c4ccccc34)CC2)CC1
inhibition [1]: 4.12%
inhibition [2]: 5.46%
inhibition [3]: 5%

N#Cc1c(Cl)cccc1Oc1ccc(S(=O)(=O)N2CCC(CN3CCC(c4c[nH]c5ccccc45)CC3)CC2)cc1
inhibition [1]: 1.64%
inhibition [2]: -0.14%
inhibition [3]: -0.73%

CC[C@H]1CN2CC[C@H]1C[C@H]2[C@H](O)c1cc(-c2ccc(F)cc2C)nc2ccc(OC)cc12
inhibition [1]: 4.97%
inhibition [2]: 1.01%
inhibition [3]: 2.55%

CCCN(CC(=O)NCCc1ccccc1)c1ccc(C#N)c2ccccc12
inhibition [1]: 2.23%
inhibition [2]: 1.5%
inhibition [3]: 1.66%

N=c1c2c(n(Cc3ccc(Cl)cc3Cl)c3c1CCC3)CCCC2
inhibition [1]: 17.8%
inhibition [2]: 26.7%
inhibition [3]: 6.7%

O=C(C=Cc1ccc(F)c(Br)c1)N1CCC(CN2CCC(c3c[nH]c4ccccc34)CC2)CC1
inhibition [1]: 17.6%
inhibition [2]: 15.9%
inhibition [3]: 13.1%

COc1cccc(C2(C)CCN(CCCCNC(=O)c3ccc(NC(=O)c4ccc(Cl)cc4)cc3)CC2)c1
inhibition [1]: -1.81%
inhibition [2]: -1.78%
inhibition [3]: -3.4%

N=C(N)NC(=O)Nc1ccc([N+](=O)[O-])c(Cl)c1
inhibition [1]: 0.15%
inhibition [2]: 1.53%
inhibition [3]: 0.59%

O=C(/C=C/c1cc(F)c(F)cc1F)N1CCC(CN2CCC(c3c[nH]c4ccccc34)CC2)CC1
inhibition [1]: 0.47%
inhibition [2]: 1.36%
inhibition [3]: 0.46%

CC[C@H]1CN2CC[C@H]1C[C@@H]2[C@@H](O)c1ccnc2ccccc12
inhibition [1]: -0.01%
inhibition [2]: 0.66%
inhibition [3]: -1.98%

C=C[C@H]1CN2CC[C@H]1C[C@H]2[C@H](O)c1cc(/C=C/c2ccc(F)cc2)nc2ccc(OC)cc12
inhibition [1]: 2.95%
inhibition [2]: 0.72%
inhibition [3]: 2.4%

CCCCCCCc1cc(=O)c2ccccc2[nH]1
inhibition [1]: 12.7%
inhibition [2]: 3.61%
inhibition [3]: 1.21%

CCN(CC)CCOC(=O)C(OC)(c1ccccc1)c1ccccc1
inhibition [1]: 0.95%
inhibition [2]: 3%
inhibition [3]: 1.83%

CC[C@H]1CN2CC[C@H]1C[C@H]2[C@@H](O)c1cc(OCCCN(C)C)nc2ccc(OC)cc12
inhibition [1]: -1.68%
inhibition [2]: -1.68%
inhibition [3]: -0.74%

Oc1ccc(CN2CCN(CCOC(c3ccccc3)c3ccccc3)CC2)cc1Cl
inhibition [1]: 0.53%
inhibition [2]: 3.98%
inhibition [3]: -1.69%

Oc1ccccc1CNCC(O)c1cccc(C(F)(F)F)c1 (configuration not stated)
inhibition [1]: -0.54%
inhibition [2]: -1.26%
inhibition [3]: -1.55%

COc1cccc(CN2CCC(CCOC(c3ccccc3)c3ccccc3)CC2)c1O
inhibition [1]: 2.87%
inhibition [2]: -0.08%
inhibition [3]: -0.42%

C[C@@H]1C[C@@H]([C@H](O)CC2CC(=O)NC(=O)C2)C(=O)[C@@H](C)C1
inhibition [1]: 90%
inhibition [2]: 90.8%
inhibition [3]: 88.7%

COCCNCc1cccc(-c2cccc(CN(C(=O)Nc3ccccc3)C3CCN(Cc4ccccc4)CC3)c2)c1
inhibition [1]: 3.2%
inhibition [2]: 2.07%
inhibition [3]: 1.33%

O=C(/C=C/c1ccc(Cl)c(Cl)c1)NC1CCC(N2CCC(c3c[nH]c4ccc(O)cc34)CC2)CC1 (configuration not stated)
inhibition [1]: 1.81%
inhibition [2]: 1.52%
inhibition [3]: 2.5%

COc1ccc2[nH]cc(C3=CCN(CC4CC4C(=O)c4ccccc4)CC3)c2n1 (configuration not stated)
inhibition [1]: 12.6%
inhibition [2]: 14.6%
inhibition [3]: 11.3%

CC(Cc1ccc(-c2nc3ccccc3[nH]2)cc1)NCC(O)c1cccc(C(F)(F)F)c1 (configuration not stated)
inhibition [1]: 1.35%
inhibition [2]: -1.73%
inhibition [3]: -0.37%

O=C(/C=C/c1ccc(Cl)c(Cl)c1)NC1CCC(CN2CCC(c3c[nH]c4ccc(O)cc34)CC2)CC1 (configuration not stated)
inhibition [1]: 1.43% and 1.97%
inhibition [2]: 0.14% and 2.98%
inhibition [3]: -2.67% and 3.13%

CCOC(C(=O)OCC1CCCN(C)C1)(c1ccccc1)c1ccccc1 (configuration not stated)
inhibition [1]: 4.97%
inhibition [2]: 4.46%
inhibition [3]: 5.83%

CC[C@H]1CN2CC[C@H]1C[C@H]2[C@H](O)c1cc(-c2ccc(Cl)c(Cl)c2)nc2ccc(OC)cc12
inhibition [1]: 12.6%
inhibition [2]: 9.65%
inhibition [3]: 9.4%

O=P(O)(O)Oc1c(Br)cc(Br)cc1-c1cc(Br)cc(Br)c1O
inhibition [1]: 0.02%
inhibition [2]: 1.27%
inhibition [3]: 0.55%

CC[C@H]1CN2CC[C@H]1C[C@H]2[C@H](O)c1cc(N2CCC3CCCCC3C2)nc2ccc(OC)cc12 (some centres not stated)
inhibition [1]: 3.3%
inhibition [2]: 4.42%
inhibition [3]: 3.38%

O=C1NCN(c2ccc(O)cc2)C12CCN(CCCC(c1ccc(F)cc1)c1ccc(F)cc1)CC2
inhibition [1]: 3.87%
inhibition [2]: 3.34%
inhibition [3]: 3.43%

COc1cccc(CC(C)NCC(O)c2cccc(Cl)c2)c1 (configuration not stated)
inhibition [1]: 0.74%
inhibition [2]: 2.67%
inhibition [3]: 1.92%

O=C(/C=C/c1ccc(Cl)c(Cl)c1)N1CCC2CC(N3CCC(c4c[nH]c5ccccc45)CC3)CCC2C1 (configuration not stated)
inhibition [1]: 3.41%
inhibition [2]: -0.87%
inhibition [3]: 0.24%

CO[C@@H]1C[C@@H](C(=O)Nc2ccccc2)N(c2ccc(C#N)c3ccccc23)C1
inhibition [1]: 4.31%
inhibition [2]: 5.45%
inhibition [3]: 3.78%
